Sfp inh = Sfp phosphopantetheinyl transferase inhibition | Q9F4F7 | Biochemical Sfp PPTase activity, qHTS | 310,000 compounds, 3.5% hits | AID 1490 | Potency, µM, without a hit: largest response in the series, negative = inhibition, hits mostly inhibitors;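 also: the enzyme is Sfp with the accession as filed and its product quenches rhodamine fluorescence; 0% = enzyme reaction without inhibitor and -100% = no enzyme wells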
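Step 1, compound plus 15 nM Sfp-PPTase, 15 min, room temperature. Step 2, add rhodamine-CoA (5 uM) and BHQ-2-YbbR (12.5 uM). Step 3, read 525/598 nm fluorescence at 0 and 30 min.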
Gal4-VP16 FLuc = counter-screen for ROR gamma inhibitors: Gal4-VP16 reporter | Drosophila S2 Gal4-VP16 UAS-luciferase, luminescence, 20 h | Potency, µM (titrated, usually from 53.6 µM), for inactives: at the highest dose activity, negative = inhibition, most hits filed as inhibitors | 310,000 compounds, 3.5% hits;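 also: Gal4-VP16 expression switched on by copper sulfate through the metallothionein promoter; % is scaled to controls: 0 for no effect and ±100 for the full control effect; nearly all actives have a fitted effect of over 50% in size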
Epigenetic derep = regulators of epigenetic silencing causing reporter derepression in mouse cells; murine LDR cells, GFP reporter derepression, 30 h; Potency, µM (titrated, usually from 53.9 µM), for inactives: at the top dose GFP activation, hits mostly activators; 280,000 compounds, 0.2% hits; AID 1865; also: % of control where 0% means no effect; nearly all actives have a fitted effect of over 60% in size
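Murine LDR cells carrying a silenced, genomically integrated CMV-driven GFP reporter were exposed to compound for 30 hours at 37 C. After PBS washes, GFP-positive cells (20–120 um objects) were counted by laser-scanning microplate cytometry.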
ClpP mod = qHTS Assay for Activators of ClpP | ATP-dependent Clp protease proteolytic subunit (Bacillus subtilis (strain 168)), P80244 | purified B. subtilis ClpP, FRET peptide cleavage, 20 min | Potency, µM (top dose mostly 57.5 µM), for the others: at the top dose activity change, negative = active | 340,000 compounds, 1.9% hits | AID 651965, 2013; active = well fitted falling curve with a large enough effect; inconclusive = small, poorly fitted or top-dose-only effect; inactive = no such curve, though single readings can be large or run the other way; also: the source files actives as falling curves though it sought activators and does not explain the sign; nearly all actives have a fitted effect of over 65% in size
Target sequence (P80244 whole entry, looked up): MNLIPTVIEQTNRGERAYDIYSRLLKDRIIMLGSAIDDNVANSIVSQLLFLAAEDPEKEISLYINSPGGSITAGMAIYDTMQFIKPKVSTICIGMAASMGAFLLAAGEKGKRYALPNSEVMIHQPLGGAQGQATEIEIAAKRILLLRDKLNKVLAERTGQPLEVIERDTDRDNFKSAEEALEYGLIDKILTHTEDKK
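ClpP 10 microg/mL final, pH 8 Tris/KCl buffer with BSA, glycerol, Tween-20; compound pinned in; FRET-FV substrate; RT 20 min; Ex320/Em430; ΔFRET vs ADEP 5.8 microM, DMSO, no enzyme.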
PINK1 modulator = modulators of PINK1 expression. PINK1 immunofluorescence, high-content cytometry, 24 h. Potency, µM (titrated, usually from 76.6 µM), inactives show at the top dose activation (PINK1 increase), most hits filed as activators. 410,000 compounds, 0.2% hits; active = well fitted activation curve with a large enough effect; inconclusive = small, poorly fitted or top-dose-only effect; cell line not stated here; also: % of control where 0% means no effect; nearly all actives have a fitted effect of over 65% in size
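Cells are seeded, rested 12 hours, then given compound at five concentrations or DMSO for 24 hours. After fixation, blocking and antibody staining, PINK1 amount and mitochondrial localization are scored; CCCP serves as control.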
RORg inh = inhibitors of mouse ROR gamma transcriptional activity; Drosophila S2 Gal4-RORgamma UAS-luciferase reporter, 20 h; Potency, µM (top dose mostly 53.6 µM), for inactives: at the highest dose activity change, negative = inhibition, most hits filed as inhibitors; 310,000 compounds, 5.4% hits; AID 2551; also: % is scaled to controls: 0 for no effect and ±100 for the full control effect; nearly all actives have a fitted effect of over 60% in size
Target sequence (P51450 whole entry, looked up, the tested form may be a part): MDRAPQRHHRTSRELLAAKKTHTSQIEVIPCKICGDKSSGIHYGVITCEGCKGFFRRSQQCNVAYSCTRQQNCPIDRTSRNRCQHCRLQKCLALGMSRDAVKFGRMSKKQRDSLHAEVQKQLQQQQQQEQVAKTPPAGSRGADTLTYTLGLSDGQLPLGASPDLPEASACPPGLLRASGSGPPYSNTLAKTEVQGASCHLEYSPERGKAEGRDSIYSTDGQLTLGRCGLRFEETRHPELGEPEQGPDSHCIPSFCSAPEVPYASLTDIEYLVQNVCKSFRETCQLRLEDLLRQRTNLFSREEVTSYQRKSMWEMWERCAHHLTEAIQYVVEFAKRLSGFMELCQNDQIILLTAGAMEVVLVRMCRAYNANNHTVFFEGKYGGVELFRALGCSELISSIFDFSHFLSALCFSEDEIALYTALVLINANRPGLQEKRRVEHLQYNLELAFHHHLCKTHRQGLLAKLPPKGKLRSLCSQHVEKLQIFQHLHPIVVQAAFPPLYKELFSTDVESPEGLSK
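Using a luciferase readout, inhibitors were identified by reduced reporter activity in Drosophila cells coexpressing a copper-inducible Gal4–ROR gamma fusion and UAS-driven Photinus luciferase, incubated 20 hr after 700 uM copper sulfate.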
* marks the source's active call; other numbers are inactive results; ! = a repeat was not active; [ ] = remark or other dose. An excerpt weighted towards active compounds, which were near 8.1% of everything screened. Unless noted, calls follow the shape of the dose curve; as a rule, active = well fitted curve in the direction sought with a large enough effect; inconclusive = small, poorly fitted or top-dose-only effect, or another doubt; inactive = no such curve, though single readings can be large; an effect the other way counts as inactive or inconclusive. Potency is read from the fitted curve at half-maximal effect.

What do the screens show for `Cc1ccc(-c2csc(NC(=O)Cc3ccc(F)cc3)n2)o1`?
Sfp inh: 13µM*; Gal4-VP16 FLuc: -6%[10 µM]; Epigenetic derep: inconclusive; PINK1 modulator: 2%; RORg inh: 11%

What do the screens show for `COc1ccc(C#CC2C=CC(Oc3cc(C)cc(C)c3)C(CO)O2)cc1` (stereo not drawn)?
Sfp inh: 27%; Gal4-VP16 FLuc: -4%[10 µM]; Epigenetic derep: 0%[10.1 µM]; RORg inh: 3%[10 µM]

Results for CCOC(=O)c1c(NC(=O)/C=C/c2ccc(C)o2)sc(C)c1C ?
Sfp inh: 35µM*; Gal4-VP16 FLuc: -5%; Epigenetic derep: -1%; ClpP mod: -1%; PINK1 modulator: 7%[38.3 µM]; RORg inh: 2%

What do the screens show for `Cc1ccc(NC(C)c2cc(Cl)ccc2O)cc1` (stereo not drawn)?
Sfp inh: -3%; Gal4-VP16 FLuc: 13µM*; Epigenetic derep: 10%; ClpP mod: -1%; PINK1 modulator: 0%; RORg inh: inconclusive

What do the screens show for `CCSc1ccc(-c2ccco2)nn1`?
Sfp inh: 14µM*; Gal4-VP16 FLuc: inconclusive; Epigenetic derep: 0%; ClpP mod: -3%; PINK1 modulator: -1%; RORg inh: 15%

How did COc1ccc(C/C(C)=N/NC(=S)Nc2ccc(C(C)C)cc2)cc1 do in these assays?
Sfp inh: -1%; Gal4-VP16 FLuc: inconclusive; Epigenetic derep: -3%; ClpP mod: -1%; PINK1 modulator: 0%; RORg inh: 4.5µM*

How did CC(C)(C)C(=O)NC(=S)Nc1ccccc1N1CCCC1 do in these assays?
Sfp inh: 1%; Gal4-VP16 FLuc: inconclusive; Epigenetic derep: -5%; ClpP mod: 6%; PINK1 modulator: 1%; RORg inh: 20%

What do the screens show for `CC(=O)Nc1nc(=O)c2ccccc2s1`?
Sfp inh: inconclusive; Gal4-VP16 FLuc: inconclusive; Epigenetic derep: 3%; ClpP mod: -2%; PINK1 modulator: 2%[38.3 µM]; RORg inh: inconclusive

Results for CS(=O)(=O)N(CC(=O)O)c1ccccc1 ?
Epigenetic derep: 1%

How did COCCNC(=O)CN1CCC(NC(=O)c2ccco2)CC1 do in these assays?
Sfp inh: 9%; Gal4-VP16 FLuc: inconclusive; Epigenetic derep: 1%; PINK1 modulator: 0%; RORg inh: 13µM*

Results for COc1ccc(CC(=O)NCC(c2cccs2)S(=O)(=O)c2ccc(C)cc2)cc1 (stereo not drawn) ?
Epigenetic derep: 10%; ClpP mod: 2%; PINK1 modulator: 2%

Results for CN(C)CCN=Cc1c(O)n(Cc2ccccc2)c(=O)c2ccccc12 ?
Sfp inh: -1%; Gal4-VP16 FLuc: inconclusive; Epigenetic derep: -2%; PINK1 modulator: 0%; RORg inh: 13µM*

Results for O=C(O)c1ccc(CN(c2ccccn2)S(=O)(=O)c2ccccc2)cc1 ?
Sfp inh: 11%; Gal4-VP16 FLuc: -7%; Epigenetic derep: -8%; ClpP mod: 28µM*; PINK1 modulator: -4%[38.3 µM]; RORg inh: 2%

How did COc1ccc(NC(=S)Nc2cccc(S(=O)(=O)N3CCCCC3)c2)cc1 do in these assays?
Sfp inh: -1%; Gal4-VP16 FLuc: inconclusive; Epigenetic derep: 0%; ClpP mod: -2%; PINK1 modulator: 4%; RORg inh: 18µM*

What do the screens show for `COc1ccc(S(=O)(=O)NCC(c2ccco2)S(=O)(=O)c2cccs2)cc1C` (stereo not drawn)?
Epigenetic derep: 10%; ClpP mod: 2%; PINK1 modulator: 1%

How did CN(C)c1ccc(NC(=S)NC(=O)/C=C/c2ccco2)cc1 do in these assays?
Sfp inh: 13%; Gal4-VP16 FLuc: 9%; Epigenetic derep: 2%; PINK1 modulator: 4%; RORg inh: 14µM*

How did Cc1ccc(C(C)C)c(OCCCn2c(=O)oc3ccc(C)cc32)c1 do in these assays?
Epigenetic derep: 2%; ClpP mod: -1%; PINK1 modulator: 0%

What do the screens show for `Fc1ccc(N2CCN(c3nc(CN4CCOCC4)nc4scc(-c5ccccc5)c34)CC2)cc1`?
Sfp inh: -15%; Gal4-VP16 FLuc: -20%; Epigenetic derep: -1%; ClpP mod: -5%; PINK1 modulator: 2%; RORg inh: 10µM*

What do the screens show for `COc1ccc(N2CCN(C(=O)CS(=O)(=O)c3cccc4nsnc34)CC2)cc1`?
Epigenetic derep: 0%; ClpP mod: -5%; PINK1 modulator: -1%

How did COCCn1cc(C(=S)N2CCCCC2)c2ccccc21 do in these assays?
Sfp inh: -1%; Gal4-VP16 FLuc: inconclusive; Epigenetic derep: 0%; PINK1 modulator: -2%; RORg inh: 16µM*

What do the screens show for `COc1ccc(OC)c2c(=S)c3ccccc3[nH]c12`?
Sfp inh: 56µM*; Gal4-VP16 FLuc: -16%; Epigenetic derep: 0%; RORg inh: -42%

Results for CCc1nnc2c3ccccc3nc(Nc3cc(C)cc(C)c3)n12 ?
Epigenetic derep: -1%; ClpP mod: -12%; PINK1 modulator: 2%

Results for Cc1c(Cl)cccc1NC(=O)CSc1nnc(C)n1-c1ccccc1 ?
Sfp inh: 7%; Gal4-VP16 FLuc: 13%; Epigenetic derep: -3%; ClpP mod: -1%; PINK1 modulator: 1%[38.3 µM]; RORg inh: 25%

How did CCNC(=O)C1CCCN(c2nn3cc(-c4ccc(C)cc4)nc3s2)C1 (stereo not drawn) do in these assays?
Epigenetic derep: 1%; ClpP mod: -1%; PINK1 modulator: -1%

What do the screens show for `CN(Cc1ccccc1)c1ccc(C=O)cc1`?
ClpP mod: -2%

What do the screens show for `Cc1ccc2nc(SCC(=O)Nc3ccccc3N3CCOCC3)c(C#N)cc2c1`?
Sfp inh: -14%; Gal4-VP16 FLuc: inconclusive; Epigenetic derep: -1%; ClpP mod: -2%; PINK1 modulator: 5%; RORg inh: -38%

Assay outcomes from PubChem.
